Source: PubChem BioAssay (NCI)
Several values for one entry are separate records, joined by “and”; a condition that tells them apart may be missing. Identical values can stand only once. Compounds without any hit were thinned out: in the full panel of roughly 83,000, 20% have a hit.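 Assay: single dose, 48 h. Readout: percent growth (0 = no net growth; negative = cell death). Active: <10.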 Activity calls are given as the source filed them.

System: T-47D breast
Test: NCI-60 one-dose screen, 48 h (100 = growth as untreated, 0 = no growth, -100 = all killed)
Conditions: 10 µM unless noted

| Compound | growth |
| --- | --- |
| O=C1c2ccccc2C(=O)N1c1ccccc1 | 95.7% (inactive) |
| c1ccc2c(c1)Nc1cc3ccccc3cc1N2 | 24.9% (inactive) |
| CCC(CCCN(CC)CCc1ccccc1)OC(=O)c1cc(OC)c(OC)c(OC)c1 (stereo unspecified) | 77.8% (inactive) |
| O=C(Nc1cccc(Br)c1)Oc1ccc(Cl)c2cccnc12 | 12.1% [100 µM] (inactive) |
| CCCCCCC(C)c1ccccc1O (stereo unspecified) (tested in a mixture with another compound) | 94.8% (inactive) |
| O=C1c2cccnc2-c2nccc3c2c1nc1cc(Br)ccc13 | -34.3% (active) and -63.8% (active) |
| CNc1ccc(N)cc1 | 119% (inactive) |
| Cc1c2ccccc2c(C)c2c1ccc1ccccc12 | 65.3% (inactive) |
| O=[N+]([O-])c1ccc(N=Nc2ccc(O)cc2O)cc1 | 27.4% (inactive) |
| CN(C)CCOc1ccc2c(c1)C(=O)/C(=C\c1ncc([N+](=O)[O-])n1C)C2 | 25.4% (inactive) |
| C1=C(c2ccccc2)C(c2ccc(OCCN3CCCCC3)cc2)Oc2ccccc21 (stereo unspecified) | 26.1% (inactive) |
| CN(C)C(=O)SC1=C(c2c(Cl)cccc2Cl)C(=O)c2ccccc21 | -71.9% (active) |
| N#CSCc1ccc(CSC#N)c(Cl)c1 | 68.4% (inactive) |
| COc1ccccc1/C=C\C(=O)c1ccccc1 | 81.9% (inactive) |
| CN(C)c1ccc(C(=C2C=CC(=[N+](C)C)C=C2)c2ccc(N(C)C)cc2)cc1 (tested in a mixture with another compound) | -92.4% (active) |
| O=C1C=CC(=O)N1C1c2ccccc2-c2ccccc21 | 73.6% (inactive) |

| Compound | growth |
| --- | --- |
| COC(=O)c1nc(=S)[nH]c(C(=O)OC)c1C(=O)c1ccc2ccccc2c1 | 86.5% (inactive) |
| CC1OC2CC(=O)OC2C2=C1C(=O)c1c(O)cccc1C2=O (stereo unspecified) | -30.1% (active) |
| CC(=Nc1ccc(N(C)C)cc1)c1ccccc1 | 39.6% (inactive) |
| O=C1NC(=O)/C(=C/C=C/c2ccccc2)S1 | 60.7% (inactive) |
| CCCCCC(CCCCC)C(=O)O | 100% (inactive) |
| Oc1c(Br)c(Br)c(O)c(Br)c1Br | 25.2% (inactive) |
| Cc1cc2nc(CS)[nH]c2cc1C | 74.3% (inactive) |
| COc1ccc2nc3cc(Cl)ccc3c(NCCNc3c4ccc(Cl)cc4nc4ccc(OC)cc34)c2c1 | -64.4% (active) |
| CC1(C)CC([P+](c2ccccc2)(c2ccccc2)c2ccccc2)=NN1 | 6.55% (active) |
| S=C(NCCNC(=S)[S][Sn]([c]1ccccc1)([c]1ccccc1)[c]1ccccc1)[S][Sn]([c]1ccccc1)([c]1ccccc1)[c]1ccccc1 | -75.7% (active) |
| O=C1c2ccccc2C(=O)c2sc(Nc3cccc(Cl)c3)nc21 | 16% (inactive) |
| CCCCCCCCCCCCCCCC[N+](C)(CCO)Cc1cnc[nH]1 (stereo unspecified) | 16.5% (inactive) |
| C/C=C1\SC(=S)NC1=O | 92.6% (inactive) |
| Cn1c2c(c3ccccc31)CCN1C[C@@H]3CCCC[C@H]3C[C@@H]21 | 32.9% (inactive) |
| O=C1OCc2cccc3cccc1c23 | 114% (inactive) |
| O=C(Nc1ccccc1)c1cc(Cl)ccc1O | 23.4% (inactive) |

System: BT-549 breast
Test: as above
Conditions: 10 µM unless noted

| Compound | growth |
| --- | --- |
| O=C1c2ccccc2C(=O)N1c1ccccc1 | 107% (inactive) |
| c1ccc2c(c1)Nc1cc3ccccc3cc1N2 | 33% (inactive) |
| CCC(CCCN(CC)CCc1ccccc1)OC(=O)c1cc(OC)c(OC)c(OC)c1 (stereo unspecified) | 99.6% (inactive) |
| O=C(Nc1cccc(Br)c1)Oc1ccc(Cl)c2cccnc12 | 4.77% [100 µM] (active) |
| CCCCCCC(C)c1ccccc1O (stereo unspecified) (tested in a mixture with another compound) | 108% (inactive) |
| O=C1c2cccnc2-c2nccc3c2c1nc1cc(Br)ccc13 | -73.9% (active) and -67.8% (active) |
| CNc1ccc(N)cc1 | 87.6% (inactive) |
| Cc1c2ccccc2c(C)c2c1ccc1ccccc12 | 98.8% (inactive) |
| O=[N+]([O-])c1ccc(N=Nc2ccc(O)cc2O)cc1 | 64.5% (inactive) |
| C1=C(c2ccccc2)C(c2ccc(OCCN3CCCCC3)cc2)Oc2ccccc21 (stereo unspecified) | 72.9% (inactive) |
| CN(C)C(=O)SC1=C(c2c(Cl)cccc2Cl)C(=O)c2ccccc21 | 87.2% (inactive) |
| N#CSCc1ccc(CSC#N)c(Cl)c1 | 56.5% (inactive) |
| COc1ccccc1/C=C\C(=O)c1ccccc1 | 83.2% (inactive) |
| CCOC(=O)/C=C/c1ccc([N+](=O)[O-])o1 | 62.7% (inactive) |
| COC(=O)c1nc(=S)[nH]c(C(=O)OC)c1C(=O)c1ccc2ccccc2c1 | 131% (inactive) |
| CC1OC2CC(=O)OC2C2=C1C(=O)c1c(O)cccc1C2=O (stereo unspecified) | -98.5% (active) |
| CC(=Nc1ccc(N(C)C)cc1)c1ccccc1 | 58.3% (inactive) |
| Oc1c(Br)c(Br)c(O)c(Br)c1Br | 95.3% (inactive) |
| COc1ccc2nc3cc(Cl)ccc3c(NCCNc3c4ccc(Cl)cc4nc4ccc(OC)cc34)c2c1 | -76.6% (active) |
| S=C(NCCNC(=S)[S][Sn]([c]1ccccc1)([c]1ccccc1)[c]1ccccc1)[S][Sn]([c]1ccccc1)([c]1ccccc1)[c]1ccccc1 | -78.8% (active) |
| O=C1c2ccccc2C(=O)c2sc(Nc3cccc(Cl)c3)nc21 | 61.5% (inactive) |
| C/C=C1\SC(=S)NC1=O | 95.7% (inactive) |
| Cn1c2c(c3ccccc31)CCN1C[C@@H]3CCCC[C@H]3C[C@@H]21 | 22.5% (inactive) |
| O=C(Nc1ccccc1)c1cc(Cl)ccc1O | 57.5% (inactive) |
